# Measurements from article PMC7862700, “An all-to-all approach to the identification of sequence-specific readers for epigenetic DNA modifications on cytosine”.
# Experiments:
# Assay in all cases: DAPPL (digital affinity profiling via proximity ligation, sequencing); 10 mM Tris-HCl pH 7.5, 50 mM NaCl, 1 mM DTT, 4% glycerol, room temperature, 30 min; GST-TFs on glutathione beads, 16-mer random dsDNA library, 0.1% formaldehyde crosslink after washing; high values mean tight binding
# Details in all cases: protein: recombinant; tags: N-terminal GST; dsDNA, one strand shown
# ERF = biological target: T1, ERF (Homo sapiens, UniProt P50548 1-548)
# T1 sequence: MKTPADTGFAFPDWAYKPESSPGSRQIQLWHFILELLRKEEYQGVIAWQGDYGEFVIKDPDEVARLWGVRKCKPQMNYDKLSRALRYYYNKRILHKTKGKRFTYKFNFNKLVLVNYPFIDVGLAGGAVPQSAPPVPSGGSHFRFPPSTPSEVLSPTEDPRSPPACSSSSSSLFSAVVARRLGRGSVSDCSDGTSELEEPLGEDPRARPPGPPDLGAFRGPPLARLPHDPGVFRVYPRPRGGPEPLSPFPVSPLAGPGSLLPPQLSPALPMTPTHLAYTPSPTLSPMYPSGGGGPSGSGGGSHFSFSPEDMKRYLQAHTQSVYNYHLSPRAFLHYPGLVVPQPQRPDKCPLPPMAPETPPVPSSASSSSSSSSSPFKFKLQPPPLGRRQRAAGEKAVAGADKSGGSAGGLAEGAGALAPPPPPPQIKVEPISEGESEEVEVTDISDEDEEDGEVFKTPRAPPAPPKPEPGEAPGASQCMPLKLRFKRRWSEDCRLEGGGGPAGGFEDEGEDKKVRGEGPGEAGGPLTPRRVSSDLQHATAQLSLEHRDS
# How it was run: (§1)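 Sequencing on an Illumina NextSeq500 followed washing, crosslinking with 0.1% formaldehyde, proximity ligation (BsaI/T4 ligase, 1 h, 37 °C) and PCR amplification of pools that had been incubated for 30 min at room temperature with 200 nmole of a random double-stranded 16-mer DNA library in Tris/NaCl/DTT/glycerol buffer. Each pool held DNA-barcoded human transcription factors, expressed in yeast as GST fusions and captured on glutathione beads, plus a tag-only sample. Binding signal is a hexamer's read frequency for a factor divided by its frequency in the tag-only sample.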
# ETV3L = biological target: T2, ETV3L (Homo sapiens, UniProt Q6ZN32 1-361)
# T2 sequence: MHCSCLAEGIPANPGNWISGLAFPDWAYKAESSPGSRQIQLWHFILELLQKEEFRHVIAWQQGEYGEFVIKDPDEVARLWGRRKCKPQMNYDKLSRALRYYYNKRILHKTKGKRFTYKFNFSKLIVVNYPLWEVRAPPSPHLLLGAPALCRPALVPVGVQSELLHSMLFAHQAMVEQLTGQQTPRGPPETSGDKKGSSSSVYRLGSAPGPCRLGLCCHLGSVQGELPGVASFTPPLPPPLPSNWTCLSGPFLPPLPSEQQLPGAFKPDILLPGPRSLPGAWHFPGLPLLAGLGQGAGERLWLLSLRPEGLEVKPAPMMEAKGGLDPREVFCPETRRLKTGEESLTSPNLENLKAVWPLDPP
# How it was run: as §1
# ETS2 = biological target: T3, ETS2 (Homo sapiens, UniProt P15036 1-469)
# T3 sequence: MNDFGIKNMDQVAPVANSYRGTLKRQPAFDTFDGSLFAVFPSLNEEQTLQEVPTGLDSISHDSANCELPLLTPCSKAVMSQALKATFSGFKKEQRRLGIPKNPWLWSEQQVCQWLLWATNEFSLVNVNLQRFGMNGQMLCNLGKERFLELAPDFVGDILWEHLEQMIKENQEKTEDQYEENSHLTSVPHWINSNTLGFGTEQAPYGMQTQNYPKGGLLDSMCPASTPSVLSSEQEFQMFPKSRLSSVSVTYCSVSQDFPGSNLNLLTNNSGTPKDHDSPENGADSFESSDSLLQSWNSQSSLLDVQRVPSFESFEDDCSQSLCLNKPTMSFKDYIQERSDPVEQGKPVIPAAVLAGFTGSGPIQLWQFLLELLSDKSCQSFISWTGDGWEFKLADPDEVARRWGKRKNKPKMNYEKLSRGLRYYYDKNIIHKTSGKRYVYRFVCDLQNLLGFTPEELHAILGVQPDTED
# How it was run: as §1
# SPDEF = biological target: T4, SPDEF (Homo sapiens, UniProt O95238 1-335)
# T4 sequence: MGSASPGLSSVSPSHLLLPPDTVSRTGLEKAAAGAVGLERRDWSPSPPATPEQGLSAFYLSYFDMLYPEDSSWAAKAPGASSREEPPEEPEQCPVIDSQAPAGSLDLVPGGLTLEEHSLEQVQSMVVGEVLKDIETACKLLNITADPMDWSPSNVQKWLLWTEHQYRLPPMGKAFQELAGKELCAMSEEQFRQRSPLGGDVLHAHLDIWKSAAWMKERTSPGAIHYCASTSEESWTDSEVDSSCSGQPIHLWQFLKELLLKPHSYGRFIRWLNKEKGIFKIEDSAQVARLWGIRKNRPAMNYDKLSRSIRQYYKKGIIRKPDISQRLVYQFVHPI
# How it was run: as §1
# ETV7 = biological target: T5, ETV7 (Homo sapiens, UniProt Q9Y603 1-341)
# T5 sequence: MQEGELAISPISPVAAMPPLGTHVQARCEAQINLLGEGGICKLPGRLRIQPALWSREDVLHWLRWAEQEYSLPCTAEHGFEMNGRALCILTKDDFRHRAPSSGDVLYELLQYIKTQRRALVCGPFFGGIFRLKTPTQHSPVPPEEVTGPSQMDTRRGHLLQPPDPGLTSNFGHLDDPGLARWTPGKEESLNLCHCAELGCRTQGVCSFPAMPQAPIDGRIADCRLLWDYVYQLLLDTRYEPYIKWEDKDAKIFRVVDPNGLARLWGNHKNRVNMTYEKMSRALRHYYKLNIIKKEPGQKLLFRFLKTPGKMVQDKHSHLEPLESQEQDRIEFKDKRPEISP
# How it was run: as §1
# ELF5 = biological target: T6, ELF5 (Homo sapiens, UniProt Q9UKW6-2 1-255)
# T6 sequence: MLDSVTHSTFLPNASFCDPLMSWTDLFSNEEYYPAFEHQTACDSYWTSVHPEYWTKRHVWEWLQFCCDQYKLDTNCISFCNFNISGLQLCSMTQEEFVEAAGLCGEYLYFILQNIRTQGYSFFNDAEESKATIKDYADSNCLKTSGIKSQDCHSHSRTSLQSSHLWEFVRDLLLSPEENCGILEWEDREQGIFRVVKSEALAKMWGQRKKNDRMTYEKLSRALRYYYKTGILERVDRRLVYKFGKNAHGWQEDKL
# How it was run: as §1
# ETV3 = biological target: T7, ETV3 (Homo sapiens, UniProt P41162-2 1-143)
# T7 sequence: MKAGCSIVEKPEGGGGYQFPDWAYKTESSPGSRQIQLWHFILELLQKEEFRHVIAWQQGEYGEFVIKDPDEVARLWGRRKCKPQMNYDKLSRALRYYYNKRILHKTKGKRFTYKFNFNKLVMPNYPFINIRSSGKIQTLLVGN
# How it was run: as §1
# ETV6 = ETV6 (Homo sapiens, UniProt P41212 1-452)
# Chain of ETV6 (P41212 whole entry): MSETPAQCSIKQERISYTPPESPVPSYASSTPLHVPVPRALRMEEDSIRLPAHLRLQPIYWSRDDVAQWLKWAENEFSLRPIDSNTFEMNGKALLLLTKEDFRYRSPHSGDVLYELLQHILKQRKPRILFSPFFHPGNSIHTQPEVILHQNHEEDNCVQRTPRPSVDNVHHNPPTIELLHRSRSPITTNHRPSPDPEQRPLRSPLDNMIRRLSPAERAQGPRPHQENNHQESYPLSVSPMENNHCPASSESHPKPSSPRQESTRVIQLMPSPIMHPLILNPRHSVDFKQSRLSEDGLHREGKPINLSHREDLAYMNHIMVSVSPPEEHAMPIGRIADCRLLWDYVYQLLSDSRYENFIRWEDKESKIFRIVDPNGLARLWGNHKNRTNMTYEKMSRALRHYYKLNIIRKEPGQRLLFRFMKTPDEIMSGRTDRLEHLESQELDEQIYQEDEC
# How it was run: as §1
Sequence,binding signal (ERF),binding signal (ETV3L),binding signal (ETS2),binding signal (SPDEF),binding signal (ETV7),binding signal (ELF5),binding signal (ETV3),binding signal (ETV6)
AACATC,"1.43 fold enrichment (6-mer frequency, TF over GST control)","1.41 fold enrichment (6-mer frequency, TF over GST control)","1.45 fold enrichment (6-mer frequency, TF over GST control)","1.68 fold enrichment (6-mer frequency, TF over GST control)","1.35 fold enrichment (6-mer frequency, TF over GST control)","1.64 fold enrichment (6-mer frequency, TF over GST control)","1.5 fold enrichment (6-mer frequency, TF over GST control)","1.4 fold enrichment (6-mer frequency, TF over GST control)"
ATACGA,"1.17 fold enrichment (6-mer frequency, TF over GST control)","1.1 fold enrichment (6-mer frequency, TF over GST control)","1.17 fold enrichment (6-mer frequency, TF over GST control)","1.18 fold enrichment (6-mer frequency, TF over GST control)","1.11 fold enrichment (6-mer frequency, TF over GST control)","1.17 fold enrichment (6-mer frequency, TF over GST control)","1.11 fold enrichment (6-mer frequency, TF over GST control)","1.08 fold enrichment (6-mer frequency, TF over GST control)"
AATAGT,"1.21 fold enrichment (6-mer frequency, TF over GST control)","1.25 fold enrichment (6-mer frequency, TF over GST control)","1.13 fold enrichment (6-mer frequency, TF over GST control)","1.06 fold enrichment (6-mer frequency, TF over GST control)","1.18 fold enrichment (6-mer frequency, TF over GST control)","1.18 fold enrichment (6-mer frequency, TF over GST control)","1.3 fold enrichment (6-mer frequency, TF over GST control)","1.34 fold enrichment (6-mer frequency, TF over GST control)"
TCCCAC,"1.5 fold enrichment (6-mer frequency, TF over GST control)","1.31 fold enrichment (6-mer frequency, TF over GST control)","1.23 fold enrichment (6-mer frequency, TF over GST control)","1.33 fold enrichment (6-mer frequency, TF over GST control)","1.41 fold enrichment (6-mer frequency, TF over GST control)","1.47 fold enrichment (6-mer frequency, TF over GST control)","1.24 fold enrichment (6-mer frequency, TF over GST control)","1.4 fold enrichment (6-mer frequency, TF over GST control)"
AGCTCC,"1.24 fold enrichment (6-mer frequency, TF over GST control)","1.25 fold enrichment (6-mer frequency, TF over GST control)","1.33 fold enrichment (6-mer frequency, TF over GST control)","1.4 fold enrichment (6-mer frequency, TF over GST control)","1.17 fold enrichment (6-mer frequency, TF over GST control)","1.2 fold enrichment (6-mer frequency, TF over GST control)","1.22 fold enrichment (6-mer frequency, TF over GST control)","1.32 fold enrichment (6-mer frequency, TF over GST control)"
TCCGCT,"2.12 fold enrichment (6-mer frequency, TF over GST control)","2.23 fold enrichment (6-mer frequency, TF over GST control)","2.32 fold enrichment (6-mer frequency, TF over GST control)","2.51 fold enrichment (6-mer frequency, TF over GST control)","2.07 fold enrichment (6-mer frequency, TF over GST control)","2.58 fold enrichment (6-mer frequency, TF over GST control)","2.44 fold enrichment (6-mer frequency, TF over GST control)","2.44 fold enrichment (6-mer frequency, TF over GST control)"
CTCTGG,"1.36 fold enrichment (6-mer frequency, TF over GST control)","1.45 fold enrichment (6-mer frequency, TF over GST control)","1.19 fold enrichment (6-mer frequency, TF over GST control)","1.19 fold enrichment (6-mer frequency, TF over GST control)","1.33 fold enrichment (6-mer frequency, TF over GST control)","1.21 fold enrichment (6-mer frequency, TF over GST control)","1.31 fold enrichment (6-mer frequency, TF over GST control)","1.39 fold enrichment (6-mer frequency, TF over GST control)"
TACTAT,"1.38 fold enrichment (6-mer frequency, TF over GST control)","1.25 fold enrichment (6-mer frequency, TF over GST control)","1.37 fold enrichment (6-mer frequency, TF over GST control)","1.37 fold enrichment (6-mer frequency, TF over GST control)","1.35 fold enrichment (6-mer frequency, TF over GST control)","1.27 fold enrichment (6-mer frequency, TF over GST control)","1.36 fold enrichment (6-mer frequency, TF over GST control)","1.39 fold enrichment (6-mer frequency, TF over GST control)"
AACCTG,"1.17 fold enrichment (6-mer frequency, TF over GST control)","1.08 fold enrichment (6-mer frequency, TF over GST control)","1.27 fold enrichment (6-mer frequency, TF over GST control)","1.13 fold enrichment (6-mer frequency, TF over GST control)","1.21 fold enrichment (6-mer frequency, TF over GST control)","1.16 fold enrichment (6-mer frequency, TF over GST control)","1.2 fold enrichment (6-mer frequency, TF over GST control)","1.14 fold enrichment (6-mer frequency, TF over GST control)"
AATTAT,"1.15 fold enrichment (6-mer frequency, TF over GST control)","1.26 fold enrichment (6-mer frequency, TF over GST control)","1.27 fold enrichment (6-mer frequency, TF over GST control)","1.24 fold enrichment (6-mer frequency, TF over GST control)","1.23 fold enrichment (6-mer frequency, TF over GST control)","1.24 fold enrichment (6-mer frequency, TF over GST control)","1.28 fold enrichment (6-mer frequency, TF over GST control)","1.2 fold enrichment (6-mer frequency, TF over GST control)"
TTGACT,"1.18 fold enrichment (6-mer frequency, TF over GST control)","1.09 fold enrichment (6-mer frequency, TF over GST control)","1.14 fold enrichment (6-mer frequency, TF over GST control)","1.15 fold enrichment (6-mer frequency, TF over GST control)","1.22 fold enrichment (6-mer frequency, TF over GST control)","1.08 fold enrichment (6-mer frequency, TF over GST control)","1.15 fold enrichment (6-mer frequency, TF over GST control)","1.24 fold enrichment (6-mer frequency, TF over GST control)"
TGCTAA,"1.13 fold enrichment (6-mer frequency, TF over GST control)","1.25 fold enrichment (6-mer frequency, TF over GST control)","1.34 fold enrichment (6-mer frequency, TF over GST control)","1.32 fold enrichment (6-mer frequency, TF over GST control)","1.28 fold enrichment (6-mer frequency, TF over GST control)","1.25 fold enrichment (6-mer frequency, TF over GST control)","1.22 fold enrichment (6-mer frequency, TF over GST control)","1.29 fold enrichment (6-mer frequency, TF over GST control)"
